This is a sample that favours compounds with a hit; in the whole collection about 5% have one here.
HCMV antiviral – human cytomegalovirus inhibition; activity change, negative = inhibition, % at 57.5 µM; HFF cells, HCMV-luciferase reporter, 72 h; active compounds read low; 410,000 compounds, 4.5% hits; AID 1259415; in the data active = activity change below about -60%; inconclusive = no clear call, values can overlap the other calls; inactive = above about -39%
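After 16 h attachment at 37C, HFF cells received test compound and HCMV-luciferase (1 PFU/cell); reporter luminescence read 72 h later, data normalized against buffer-only and known inhibitor Salinomycin.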
LmPK inh – inhibitors of Leishmania mexicana pyruvate kinase; purified LmPK, Kinase-Glo ATP luminescence, 1 h; 290,000 compounds, 0.37% hits; Potency, µM (series often up to 57.5 µM), inactives show at the highest dose activity change, negative = inhibition, usual class: inhibitors; also: potency is read from the fitted curve at half-maximal effect
Target sequence (Q27686 whole entry, looked up): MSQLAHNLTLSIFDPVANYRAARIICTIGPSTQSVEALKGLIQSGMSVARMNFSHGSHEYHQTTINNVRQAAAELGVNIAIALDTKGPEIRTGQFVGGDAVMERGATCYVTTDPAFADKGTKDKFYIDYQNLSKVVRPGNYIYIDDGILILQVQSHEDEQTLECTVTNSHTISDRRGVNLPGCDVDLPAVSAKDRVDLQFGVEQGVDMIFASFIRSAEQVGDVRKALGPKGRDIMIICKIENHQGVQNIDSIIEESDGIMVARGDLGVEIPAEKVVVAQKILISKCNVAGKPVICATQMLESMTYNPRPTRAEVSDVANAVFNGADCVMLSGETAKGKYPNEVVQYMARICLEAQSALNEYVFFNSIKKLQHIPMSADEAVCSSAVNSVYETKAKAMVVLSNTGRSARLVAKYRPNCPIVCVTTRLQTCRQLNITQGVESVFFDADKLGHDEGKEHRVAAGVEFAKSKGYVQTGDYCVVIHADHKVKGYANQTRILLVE
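Purified LmPK (0.1 nM) converted ADP (0.1 mM) to ATP with PEP (0.5 mM) in imidazole buffer pH 7.2 with KCl and MgCl2, 1 h at room temperature. ATP was read by Kinase-Glo luminescence; data normalized to uninhibited and no-enzyme controls.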
Tb PYK inh – inhibitors of Trypanosoma brucei pyruvate kinase. Q57TT1. TbPYK enzyme, Kinase-Glo Plus ATP luminescence, 45 min. Potency, µM (series often up to 76.8 µM), for inactives: at the top dose activity, negative = inhibition, actives largely listed as inhibitors. 410,000 compounds, 0.12% hits; also: potency is read from the fitted curve at half-maximal effect; nearly all actives have a fitted effect of over 50% in size
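In this concentration-response screen, enzyme-free wells defined baseline while DMSO plates tracked drift. Each reaction combined TbPYK, substrate, compound and 130 uM ADP for 45 min at room temperature. Kinase-Glo Plus luminescence gave the signal.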
VACV mCherry inh – vaccinia inhibition (mCherry reporter) | Potency, µM (titrated, usually from 36.5 µM), for the others: at the top dose activity change, negative = inhibition, actives largely listed as inhibitors | 310,000 compounds, 0.63% hits | Vaccinia virus mCherry reporter infection, fluorescence; calls by dose curve; tested in A549 cells; also: potency is read from the fitted curve at half-maximal effect; nearly all actives have a fitted effect of over 35% in size
Vaccinia Venus – vaccinia inhibition (Venus reporter). Vaccinia virus Venus reporter expression, fluorescence. Potency, µM (top dose mostly 36.5 µM), without a hit: top-dose activity change, negative = inhibition, usual class: inhibitors. 330,000 compounds, 0.46% hits. AID 720580; calls by dose curve; tested in A549 cells; also: potency is read from the fitted curve at half-maximal effect; nearly all actives have a fitted effect of over 30% in size
The depositor's hits bear a star; i = inactive; ? = inconclusive; / = no result given; [ ] = remark or other dose. Unless noted, calls follow the shape of the dose curve; as a rule, active = well fitted curve in the direction sought with a large enough effect; inconclusive = small, poorly fitted or top-dose-only effect, or another doubt; inactive = no such curve, though single readings can be large; an effect the other way counts as inactive or inconclusive. % is scaled to controls: 0 for no effect and ±100 for the full control effect.

SMILES	HCMV antiviral	LmPK inh	Tb PYK inh	VACV mCherry inh	Vaccinia Venus
CCN(CC)S(=O)(=O)c1ccc(NC(=O)c2ccc(NS(C)(=O)=O)cc2)cc1	-30	2%	-11%	?	-16%
Cc1ccc(C(CC(=O)N2CCOCC2)c2ccco2)cc1 (stereo unspecified)	53	2%	-28%	/	/
O=C(N[C@H]1CC[C@H](CCNS(=O)(=O)c2ccc(Cl)cc2)O[C@@H]1CO)c1cccc(F)c1	-101*	/	/	-17%	?
COc1ccc(NC(=O)COc2ccc(N(C)S(=O)(=O)c3ccc(Cl)cc3)cc2)cc1OC	-88*	/	-6%	?	-22%
Cc1ccc(-c2cc(C#N)c(=O)n(Cc3c(Cl)cccc3Cl)c2)cc1	-62*	3%	-7%	/	/
COc1ccc(-c2noc(-c3ccc(N4CCN(C)CC4)c([N+](=O)[O-])c3)n2)cc1	19	/	0%	-3%	-4%
CC(=O)c1cccc(NC(=O)C2CCCN(c3nnc(-n4cccc4)s3)C2)c1 (stereo unspecified)	-103*	/	13%	-6%	-8%
COCCn1c(SC(C)C(=O)Nc2ncc(Cl)cc2Cl)nc2ccccc21 (stereo unspecified)	-70*	-2%	-9%	?	12%
COc1cccc(-c2nc(C(=O)NCCCN3CCOCC3)cc3c2[nH]c2ccccc23)c1	-74*	4%	2%	?	-28%
O=C(NCCCn1ccnc1)c1ccc(NS(=O)(=O)c2cccc([N+](=O)[O-])c2)cc1	9	/	0%	-12%	-4%
Cc1ccc(O)c(NC(=O)c2ccc(Br)c(S(=O)(=O)N3CCCCC3)c2)c1	-73*	/	1%	-29%	?
COc1cccc2c(C)nc(Nc3nc(CSc4nnc(C)s4)cc(=O)[nH]3)nc12	27	-1%	-16%	/	/
COCc1nnc(NC(=O)c2ccc(S(=O)(=O)N3CCCCCC3)cc2)o1	-12	2%	12%	-4%	-13%
OCC1OC(n2cnc3c(Cl)ncnc32)C(O)C1O (stereo unspecified)	/	/	/	-24%	13%
O=C1CC(=C2c3ccccc3-c3ccccc32)C(=O)N1CCN1CCN(c2ccccc2)CC1	24	/	5%	/	/
Cc1ccc(C)c(NC(=O)CN(C)C(=O)Cc2coc3cc(C)c(C)cc23)c1	/	/	-1%	-21%	-2%
Cc1c(C(=O)OCc2ccccc2)[nH]c2c1C(=O)CC(c1ccco1)C2 (stereo unspecified)	/	4%	-3%	?	?
O=C(CCc1ccccc1)N[C@@H]1c2ccccc2CC[C@H]1OCc1ccccc1	-19	/	-3%	i	-21%
COc1ccc(CN2CCCC(c3nc(-c4ccncc4)ncc3-c3ccccc3C)C2)c(OC)c1 (stereo unspecified)	/	/	/	-30%	-20%
CCOc1ccc(N2C(=O)CN(CC(=O)OC)C2=S)cc1	-69*	-10%	-5%	i	-8%
O=C(C1CCC(CNS(=O)(=O)c2ccc(F)cc2)CC1)N1CCOCC1 (stereo unspecified)	70	0%	3%	i	-13%
COc1ccc(Cl)cc1NC(=O)c1cc2c(s1)-c1ccccc1OC2	-13	/	1%	-8%	4%
CCn1nc(C)cc1C(=O)NC1CCCc2c1cnn2-c1ccc(C)c(C)c1 (stereo unspecified)	-86*	-9%	-6%	-29%	?
CCOC(=O)c1sc2ncn(CC(=O)Nc3cc(C)cc(C)c3)c(=O)c2c1C	16	/	6%	-27%	-26%
CCOC(=O)[C@]12Cc3cc(C)ccc3[C@H]1N(C(C)C)C(=O)c1ccccc12	-98*	/	-16%	?	?
SMILES	HCMV antiviral	LmPK inh	Tb PYK inh	VACV mCherry inh	Vaccinia Venus
Cc1ccc(C(=O)C2CCN(CC(=O)Nc3ccccc3C)CC2)cc1	-63*	0%	2%	-2%	-6%
Cc1ccc(CNCc2c(C(=O)O)n(Cc3ccccc3C)c3cc(C)ccc23)cc1	25	/	4%	?	?
Oc1c(CN2CCCC(C(F)(F)F)C2)cc(Cl)c2ccccc12 (stereo unspecified)	-13	-1%	1%	-8%	-1%
S=c1[nH]cnc2scc(-c3ccccc3)c12	-77*	-1%	-18%	i	-22%
CC(C)NC(=S)N/N=C/c1ccc2c(c1)OCCO2	-67*	-3%	-10%	-20%	-21%
CC(=O)Nc1sc2c(c1C(c1ccc(F)cc1)N1CCOCC1)CCCC2 (stereo unspecified)	-86*	2%	6%	-15%	?
CC(C)(C)OC(=O)N1Cc2ccccc2C[C@H]1C(=O)NCC(=O)Nc1ccc2c(c1)OCCO2	-68*	1%	0%	/	/
NS(=O)(=O)c1cccc(NC(=O)c2ccccc2NS(=O)(=O)c2ccc(F)cc2)c1	-32	1%	-2%	-3%	-2%
CCC(=O)N1CCc2cc(S(=O)(=O)NCCC(=O)Nc3ccc(N(CC)CC)cc3C)ccc21	-15	/	-26%	-23%	-28%
CCCN(CCC)C(=O)CC(c1ccccc1)c1ccc(C)cc1O (stereo unspecified)	-70*	6%	1%	-11%	-4%
O=C(c1ccc2c(Cl)c3c(nc2c1)CCCC3)N1CCC(N2CCCCC2)CC1	-60*	-2%	0%	-24%	?
COc1ccccc1CNC(=O)[C@H](CCSC)NC(=O)[C@@H]1Cc2ccccc2CN1	-15	3%	6%	-9%	3%
COCCOC(=O)c1[nH]c2c(c1C)C(=O)CC(c1ccco1)C2 (stereo unspecified)	-67*	5%	-4%	?	-28%
CN(CC(=O)Nc1cccc(F)c1)C(=O)c1ccc(N2CCCC2)c([N+](=O)[O-])c1	-61*	/	3%	i	-10%
O=C(Nc1ccc(F)c(Cl)c1)Nc1csc2ccccc12	-98*	5%	-7%	i[7.34 µM]	-7%[7.34 µM]
COc1cccc(-n2c(-c3cccc(S(=O)(=O)N(C)C)c3)n[nH]c2=S)c1	-29	3%	7.1µM*	i	-11%
CCOc1cc(-c2nc(-c3ccccc3)c(-c3cc([N+](=O)[O-])ccc3C)[nH]2)ccc1O	-82*	9%	5%	/	/
N#CC/C(N)=N/NC(=O)CCCNc1ncc(C(F)(F)F)cc1Cl	47	-3%	5%	-39%	-15%
O=C(Nc1nncs1)c1cccc(S(=O)(=O)N2CCOCC2)c1	22	6%	-8%	/	/
CCCCn1c(=N)n(CC(=O)c2ccco2)c2ccccc21	-16	0%	0%	-25%	-19%
COC(=O)/C=c1/s/c(=C(/C#N)C(=O)N2CCOCC2)n(-c2ccccc2)c1=O	-4	11%	?	-13%	-4%
Cc1ccc(O)c(NC(=O)C2=CC(c3ccco3)=NS(=O)(=O)N2C)c1	7	-9%	-7%	-6%	-9%
CC(Nc1[nH]c(=O)n(C)c(=O)c1N=O)c1ccccc1 (stereo unspecified)	-34	1%	5%	-5%	-12%
O=C(N=c1nc2ccccn2s1)c1ccccc1	49	3.5µM*	?	-11%	-3%

Assay outcomes deposited in PubChem BioAssay by National Center for Advancing Translational Sciences (NCATS).
